Compound activity: PubChem BioAssay, National Center for Advancing Translational Sciences (NCATS)
L3MBTL1 inh – blocks human L3MBTL1 | Q9Y468 | AlphaScreen L3MBTL1–H3K9me1 peptide binding | Potency, µM (highest dose often 57.1 µM), hits mostly inhibitors | actives 0.66% (n = 230,000); further: nearly all actives have a fitted effect of over 60% in size
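Displacement of a biotinylated histone H3(1-15) peptide monomethylated at Lys9 (75 nM) from L3MBTL1 (50 nM) was measured by AlphaScreen after a 30 min room-temperature compound incubation; cefsulodin titration served as intraplate control.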
POLH inh – inhibitors of human DNA polymerase eta | Q9Y253 | recombinant Pol eta, fluorescent DNA replication assay | Potency, µM (series often up to 114 µM), hits mostly inhibitors | actives 1.2% (n = 390,000) | AID 588591
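Pol eta at 10 nM preincubated with compounds 15 min at room temperature; reaction started with fluorescent substrate (50 nM final) and read kinetically at 0 and 10 min.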
POLK inh – inhibitors of human DNA polymerase kappa. Q9UBT6. purified Pol kappa, fluorescent DNA synthesis assay, 10 min. Potency, µM (doses to about 107 µM), actives largely listed as inhibitors. actives 0.53% (n = 400,000). AID 588579
Target sequence (Q9UBT6 whole entry, looked up): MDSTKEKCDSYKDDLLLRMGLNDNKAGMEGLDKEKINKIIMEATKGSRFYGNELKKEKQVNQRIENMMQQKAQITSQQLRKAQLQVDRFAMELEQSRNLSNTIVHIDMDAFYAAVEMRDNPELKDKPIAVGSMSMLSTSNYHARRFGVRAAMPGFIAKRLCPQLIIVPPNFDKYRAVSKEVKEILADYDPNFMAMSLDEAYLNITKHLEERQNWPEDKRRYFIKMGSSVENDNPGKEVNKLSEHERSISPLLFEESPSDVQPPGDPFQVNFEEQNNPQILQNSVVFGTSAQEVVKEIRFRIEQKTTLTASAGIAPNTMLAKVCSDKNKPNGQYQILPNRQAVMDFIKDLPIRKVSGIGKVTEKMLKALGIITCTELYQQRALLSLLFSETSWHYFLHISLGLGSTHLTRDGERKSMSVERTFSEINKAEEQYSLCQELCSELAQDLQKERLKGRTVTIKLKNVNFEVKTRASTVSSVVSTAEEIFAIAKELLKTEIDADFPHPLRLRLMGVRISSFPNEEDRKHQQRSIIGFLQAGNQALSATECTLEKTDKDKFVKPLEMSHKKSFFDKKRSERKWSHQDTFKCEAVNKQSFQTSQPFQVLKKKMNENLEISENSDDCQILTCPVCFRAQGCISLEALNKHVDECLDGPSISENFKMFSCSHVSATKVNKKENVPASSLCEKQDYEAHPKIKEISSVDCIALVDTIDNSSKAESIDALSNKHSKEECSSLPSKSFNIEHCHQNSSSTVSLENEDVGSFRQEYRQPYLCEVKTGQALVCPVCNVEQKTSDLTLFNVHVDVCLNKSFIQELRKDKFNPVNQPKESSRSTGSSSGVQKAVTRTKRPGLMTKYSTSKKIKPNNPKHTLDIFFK
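Inhibition of 10 nM Pol kappa is measured by a fluorescent read-out at 0 and 10 min following addition of 50 nM substrate (final), with a 15-min room-temperature compound preincubation.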
Pol iota inh – inhibitors of human DNA polymerase iota. Pol iota fluorescent replication assay, 10 min. Potency, µM (series often up to 115 µM), hits mostly inhibitors. actives 1% (n = 390,000). AID 588590
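Pol iota at 10 nM preincubated 15 min with compounds at room temperature; reaction started with fluorescent substrate, 50 nM final. Fluorescence read kinetically at 0 and 10 min; buffer-only wells as negative control.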
Pol beta inh – inhibitors of human DNA polymerase beta; Pol beta primer extension/strand displacement, fluorescence kinetic; P06746; AID 485314; Potency, µM (top dose mostly 114 µM), hits mostly inhibitors; actives 1.3% (n = 340,000)
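Reaction started by 50 nM substrate onto compound-treated Pol beta (10 nM, 15 min preincubation, room temperature); plates read at 0 min and 10 min. Normalized concentration-effect data fitted by four-parameter Hill equation.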
Hits are given with their value; . = inactive; ? = inconclusive; / = not tested or not shown; ! = not active in a repeat; [ ] = dose if it differs, or a comment. Rows were chosen to be rich in hits. Some 2.4% of all compounds tested hit in one or more screens of this group. The call rests on the fitted dose curve; in most records, active means well fitted curve in the direction sought with a large enough effect; inconclusive means small, poorly fitted or top-dose-only effect, or another doubt; inactive means no such curve, though single readings can be large; an effect the other way counts as inactive or inconclusive.

SMILES	L3MBTL1 inh	POLH inh	POLK inh	Pol iota inh	Pol beta inh
CC(=O)Nc1ccc(Cc2nc3ccccc3[nH]2)cc1	.	.	.	.	.
C=CCN1C(=O)NC(=O)/C(=C/c2cc3c4c(c2)CCCN4CCC3)C1=O	28µM	45µM	?	20µM	?
COc1ccccc1N1C(=O)NC(=O)/C(=C\c2cnn(-c3ccccc3)c2)C1=O	.	40µM	.	18µM	25µM
CCn1cc(C=C2C(=O)NC(=O)NC2=O)c2ccccc21	/	.	.	20µM	?
C/C1=C\[C@@H](C)C/C=C/[C@H]2[C@@H]3O[C@]3(C)[C@@H](C)[C@H]3[C@H](Cc4c[nH]c5ccccc45)NC(=O)[C@]32C(=O)/C=C/C(=O)[C@@H]1O	?	?	?	?	22µM
Cc1cc(NC(=O)c2cc(-c3cccc(Cl)c3)on2)nn1Cc1ccc(Cl)cc1	/	.	.	.	.
CC[C@@]1(O)C(=O)OCc2c1cc1n(c2=O)Cc2cc3ccccc3nc2-1	/	.	.	.	.
CCOc1cc(/C=C2/C(=O)NC(=O)N(c3ccc(CC)cc3)C2=O)ccc1OC(=O)c1cccs1	.	45µM	.	.	.
CCOc1cc(-c2c(C#N)c(=O)[nH]c3c2c(C)nn3-c2ccc(F)cc2)ccc1O	.	.	.	?	.
CC1=CC2/C=C(\C)CCC(O)C(O)/C=C/C(=O)C23C(=O)NC(CC(C)C)C3C1C (configuration not stated)	.	.	.	.	.
O=c1[nH]c(=O)n(-c2cccc(F)c2)c(O)c1/C=C1\C=Nc2ccccc21	/	.	.	14µM	.
Cc1ccc(-c2[nH]c(=S)[nH]c(=O)c2C#N)cc1	.	.	.	.	.
Cc1cccc(NP(=O)(Oc2ccccc2F)Oc2ccccc2F)c1	.	.	.	.	.
O=C1C=CC(=O)c2c(O)cccc21	/	/	2.7µM	/	/
Cc1csc2nc(COC(=O)c3ccccc3NC(=O)c3ccc(F)cc3)cc(=O)n12	/	.	.	.	.
O=c1c2ccccc2nc(/C=C/c2ccc(O)cc2)n1-c1cccc(O)c1	?	56µM	?	25µM	4µM
CCOC(=O)Cc1[nH]nc2c1C(c1ccoc1)C(C#N)=C(N)O2 (configuration not stated)	.	.	.	?	.
Cc1cc(/C=C/c2cccc3sc(C)[n+](CCCCI)c23)ccc1N(CCCl)CCCl	/	/	56µM	79µM	/
O=C(Nc1cc(C(F)(F)F)cc(C(F)(F)F)c1)c1cc(Cl)ccc1O	/	/	30µM!	/	/
N#C/C(=C\c1ccc(O)c(O)c1)C(N)=S	/	/	0.13µM	/	/
O=C(N/N=C/c1c(O)n(Cc2ccco2)c(=O)[nH]c1=O)c1ccccc1	/	?	?	.	?
O=C(Nc1cc(C(F)(F)F)cc(C(F)(F)F)c1)c1cccn(Cc2ccccc2Cl)c1=O	/	.	.	.	.
CC(CCC(=O)O)C1CCC2C3CC[C@H]4CC(O)CC[C@@]4(C)C3CC[C@@]12C (some centres not stated)	/	/	.	/	/
O=C(O)c1ccc(-n2c(O)c(/C=C3\C=Nc4ccccc43)c(=O)[nH]c2=O)cc1	/	50µM	.	?	.
O=S(=O)(CCN1CCN(c2ccccn2)CC1)c1ccc(Cl)cc1Cl	.	.	.	.	.
SMILES	L3MBTL1 inh	POLH inh	POLK inh	Pol iota inh	Pol beta inh
COc1ccc(/C=C/C=C2C(=O)NC(=S)NC2=O)cc1	/	25µM	.	?	/
CC(=O)c1ccc2c(c1)C1C(Cl)C(Sc3ccccc3[N+](=O)[O-])CC1C(C(=O)O)N2 (configuration not stated)	4µM	3.5µM	?	?	40µM
COc1ccccc1-c1nc2c(c(SCc3cccc(Cl)c3)n1)Cc1c(CO)cnc(C)c1O2	/	.	.	.	.
CC(C)OC(=O)C(O)(c1ccc(Cl)cc1)c1ccc(Cl)cc1	/	/	.	/	/
CCCCNC(=O)c1cc(-c2cccnc2)nc2ccc(S(=O)(=O)NCCCC)cc12	/	.	.	.	?
C[S@@](=O)CCCCN=C=S	/	/	.	/	/
NCC(CC(=O)O)C1CCCCC1 (configuration not stated)	/	.	.	100µM	.
CCOc1ccc(-n2c(/C=C/c3ccccc3)nc3ccccc3c2=O)cc1	/	.	.	.	.
CCOc1cccc(OCC)c2c(C)[n+](CC3CCCO3)c(C)c1-2 (configuration not stated)	/	45µM	25µM	?	22µM
COc1cccc(-n2c(/C=C/c3ccc(O)c(O)c3)nc3ccccc3c2=O)c1	.	28µM	.	22µM	8.9µM
O=C(Oc1ccccc1)N(c1ccccc1)c1ccccc1	.	.	.	.	.
CCn1c(O)c(C=Nc2ccc(N3CCOCC3)cc2)c(=O)n(CC)c1=S	.	.	.	.	18µM
CCOP(=S)(OCC)OCCSCC	/	/	.	/	/
CN1Cc2c(ccc3c2OCO3)C2C(O)Cc3cc4c(cc3C21)OCO4 (configuration not stated)	/	/	.[19.4 µM]	/	/
COC(=O)c1sccc1NC(=O)c1ccc(C#N)cc1	/	.	.	?	?
CN(C)C1C(=O)C(C(N)=O)C(=O)C2(O)C(=O)C3C(=O)c4c(O)cccc4C(C)(O)C3C(O)C12 (configuration not stated)	/	/	2.8µM	/	/
COCCCNC(=O)Cn1cc(/C=C2\C(=O)NC(=O)N(c3ccccc3F)C2=O)c2ccccc21	/	.	.	.	.
CCOc1ccc(NC(=O)C2C(C(=O)O)C3(Cl)C(Cl)=C(Cl)C2(Cl)C3(Cl)Cl)cc1 (configuration not stated)	.	.	.	.	.
COC(=O)C1=Nc2ccccc2/C1=C\c1c(O)n(-c2ccc(Br)cc2)c(=O)[nH]c1=O	.	35µM	.	.	?
Cc1ccc(NP(=O)(Oc2ccccc2F)Oc2ccccc2F)cc1C	.	.	?	89µM	.
CN(C)C1C(=O)C(C(N)=O)=C(O)[C@@]2(O)C(=O)C3=C(O)c4c(O)cccc4[C@](C)(O)C3C(O)C12 (some centres not stated)	/	/	2.8µM	/	/
Cc1cccc(N2C(=O)CSC23C(=O)N(CC(=O)Nc2cccc(Cl)c2)c2ccccc23)c1 (configuration not stated)	/	.	.	?	.
O=C1/C(=C\c2ccccc2)C[C@@]2(O)[C@H]3Cc4ccc(O)c5c4[C@@]2(CCN3CC2CC2)[C@H]1O5	/	/	.[19.4 µM]	/	/
CCn1c(O)c(C=Nc2ccc(N3CCOCC3)c(Br)c2)c(=O)n(CC)c1=S	.	.	.	.	.
O=C(c1ccc(CS(=O)(=O)c2ccccc2)o1)N1CCC2(CC1)OCCO2	?	89µM	.	?	?
CC1(C)C(=O)CC[C@]2(C)C3C(=O)C=C4[C@H]5C[C@@](C)(C(=O)O)CC[C@]5(C)CC[C@]4(C)[C@]3(C)CC[C@@H]12 (some centres not stated)	/	.	.	.	45µM
